Results filed as inconclusive are left out. Where a call stands in place of a potency, no number is given. Activity calls are given as the source filed them. Calls follow the shape of the dose curve; as a rule, active = well fitted cell-killing curve with a large enough effect; inconclusive = small, poorly fitted or top-dose-only effect; inactive = no such curve, though single readings can be large or run the other way.
Potency is read from the fitted curve at half-maximal effect.

The experiment in a line: qHTS of pediatric cancer cell lines to identify multiple opportunities for drug repurposing: Primary screen for SK-N-MC cells (AID 1347093). Conditions: SK-N-MC viability, CellTiter-Glo luminescence, 48 h; series mostly up to 46 µM. The source says: Drug repurposing or repositioning has been offered as a strategy for drug development in oncology programs. This approach has special potential for childhood cancers and other rare or orphan diseases, where the expected return on new drug development has been a disincentive to pharmaceuticals.
In this project we exploit the poly-pharmacology of drugs to discover new indications via phenotypic screening of a panel of 19 well-characterized cell lines derived from solid tumors seen in children and adolescents. The goal is to identify approved drugs with previously unrecognized anticancer properties that has the potential to reveal new mechanisms and biological processes involved in carcinogenesis or drug resistance. We employed a titration-based paradigm (quantitative high-throughput screening or qHTS), where all compounds were tested at multiple concentrations for their effect on cell viability. Concentration-response curves (CRCs) were derived directly from the primary screen, and both potency and efficacy values were used to identify compounds with robust bioactivity profiles. We screened the NIH Chemical Genomics Center (NCGC) Pharmaceutical Collection (NPC) and Mechanism Interrogation Plate (MIPE) small molecule collections of approved and investigational compounds against these cell lines; and measured metabolically active cells after 48 hours of compound treatment as a proxy for cell viability.
Assay Submitter: Nathalia J. Martinez, National Center for Advancing Translational Sciences, National Institutes of Health, Rockville, MD, USA; email: natalia.martinez@nih.gov
[1] Shen, M et al. Quantitative high-throughput phenotypic screening of pediatric cancer cell lines identifies multiple opportunities for drug repurposing. Oncotarget 2017 Dec 19;9(4):4758-4772. PMID 29435139.
The cells were obtained from University of North Carolina (UNC), Pediatric Preclinical Testing Program (PPT), and Coriell Institute (CI).
qHTS cell viability assay:
Cells were assayed in growth media at a density of 500-1,000 cells/well. Five microliters of cells were dispensed into 1,536-well, white, solid-bottom, TC-treated plates (Greiner Bio One) using a multidrop dispenser and incubated at 37 degrees C, 5% CO2, under a humidified atmosphere for 5 hours. Twenty-three nanoliters of compounds and controls (neutral control DMSO or positive control bortezomib at final concentration of 2.3 µM) were subsequently transferred by Kalypsys pintool. For primary screens, the MIPE collection was tested at 11-point dilutions (final concentrations range from 0.78 nM to 46 µM) and the NPC collection at 8-point dilutions (final concentrations range from 0.59nM to 46 µM). Compounds tested in follow-up screens were assayed at 11-point dilutions. Cells were incubated for 48 hours, followed by addition of 3 uL of CellTiter-Glo (Promega). After a 15 min incubation at room temperature, samples were analyzed for luminescence intensity using a ViewLux High-throughput CCD imager equipped with clear filters.
Background: In qHTS, concentration-response curves come from the screen itself.
Consider `CCCCCC(C)N` (stereo not given), for which the Potency entry is “inactive”. As to `CC(=O)Oc1cccc(O)c1`, the Potency result is “inactive”.

Consider `CC(=O)NCc1c(I)c(NC(C)=O)c(I)c(C(=O)O)c1I`, for which the Potency result is “inactive”. `NC(N)=NCCN1CCCCCCC1`: the activity change, negative = cytotoxic is -13.5% [at 0.597 µM] (inactive). In the case of `O=C(CN1CCNCC1)NC1CCCCC1`, the Potency entry was “inactive”. Consider `CCN(CC)CCc1nc(-c2ccccc2)no1`, for which the Potency entry is “inactive”.

With `CCCCCOC(=O)Nc1nc(=O)n([C@@H]2O[C@H](C)[C@@H](O)[C@H]2O)cc1F`, the Potency entry was “inactive”. For the compound `COc1cc(C(=O)NCCCCCC(=O)O)cc(OC)c1OC`, the Potency entry is “inactive”. As for `O=C(O)COC(=O)Cc1ccccc1Nc1c(Cl)cccc1Cl`, the Potency is 26.6 µM (active). As for `COc1ccccc1OCC(O)CO` (stereo not given), the Potency result was “inactive”. For `CCS(=O)(=O)CCn1c([N+](=O)[O-])cnc1C`, the Potency result is “inactive”. The same measure, in the same setting: with `O=C1CC[C@@H](C(=O)O)N1` the entry was “inactive”; with `CN1CCCN=C1COC(=O)C(O)(c1ccccc1)C1CCCCC1` (stereo not given), “inactive”. Still for that read-out and setting: with `Cc1cc(NC(=O)C2=C(O)c3ccccc3S(=O)(=O)N2C)no1` the entry was “inactive”; with `CCCNC(C)C(=O)Nc1c(C)csc1C(=O)OC` (stereo not given), “inactive”; with `Nc1ccncc1N`, “inactive”. Consider `Nc1ncnc2c1ncn2[C@@H]1O[C@H](COP(=O)(O)O)[C@@H](O)[C@H]1O`, for which the Potency entry is “inactive”. Turning to `CNc1c2c(nn1C)CCCC2`, the Potency result is “inactive”. Turning to `Cc1cccc(C(=O)O)c1O`, the Potency entry was “inactive”. For `CC1(C)S[C@@H]2[C@H](N=CN3CCCCCC3)C(=O)N2[C@H]1C(=O)O`, the Potency entry is “inactive”. Consider `CC(=O)[C@@]1(O)CC[C@H]2[C@@H]3C[C@H](C)C4=CC(=O)C=C[C@]4(C)[C@@]3(F)[C@@H](O)C[C@@]21C`, for which the Potency entry was “inactive”. As for `CC(CSC(=O)c1ccccc1)C(=O)N1C[C@@H](Sc2ccccc2)C[C@H]1C(=O)O` (stereo not given in full), the Potency entry was “inactive”. Regarding `O=C(OOC(=O)c1ccccc1)c1ccccc1`, the Potency entry is “inactive”.

Take `NNC(=O)CP(=O)(c1ccccc1)c1ccccc1`: the Potency entry was “inactive”. For the compound `NC(=O)N[C@@H](CCC(=O)O)C(=O)O`, the Potency result was “inactive”. `COc1cc(O)cc(O)c1`: the Potency result was “inactive”. As for `NC(=O)CCCCC1CCSS1` (stereo not given), the Potency result is “inactive”.

Take `FC(F)(F)C(Cl)Br` (stereo not given): the Potency result was “inactive”. As to `CC(C(=O)O)c1ccc2c(c1)Cc1cccnc1O2` (stereo not given), the Potency entry is “inactive”. Take `O=C(NCCCN1CCOCC1)c1ccc(Cl)cc1`: the Potency result was “inactive”. As to `Cc1ccc(S(=O)(=O)NC(=O)NC2CCCCC2)cc1`, the Potency result was “inactive”. For `OCCN1C[C@H](O)[C@@H](O)[C@H](O)[C@H]1CO`, the Potency result was “inactive”. Consider `O=C(O)C(S)C(S)C(=O)O` (stereo not given), for which the Potency result is “inactive”. In the case of `CCN(CC)CCOC(=O)C(c1ccccc1)c1ccccc1`, the Potency result was “inactive”. In the case of `CC1CCN(CCCC(=O)c2ccc(F)cc2)CC1`, the Potency entry is “inactive”.

Take `CC(C)=CCC/C(C)=C/CO`: the Potency result is “inactive”.

With `CN1C(C)(C)CCCC1(C)C`, the Potency result is “inactive”. As for `COC(=O)N/N=C/c1c[n+]([O-])c2ccccc2[n+]1[O-]`, the Potency result was “inactive”.

For the compound `CCCCCC(N)=O`, the Potency result was “inactive”. On to `Nc1ncnc(Nc2ccccc2)n1`, for which the Potency entry is “inactive”.
